This is an account of results in the supplement of paper PMC11732987, “Enantioselective OTUD7B fragment discovery through chemoproteomics screening and high-throughput optimisation” (Communications Chemistry, 2025).

Values without a mark were called inactive.

Assay in all cases: log2 ratio of Biotin-Ahx-Ub-VS probe labelling (fragment/DMSO); higher = less target engagement (more negative = stronger competition), active = hit call of the paper (q ≤ 0.05, log2 ratio ≤ -1)
Common to all, as to conditions: compound concentration: 200 uM; treatment time: 3 h

For one assay, the target named is T1, USP19 (UniProt O94966).
T1 sequence (whole entry): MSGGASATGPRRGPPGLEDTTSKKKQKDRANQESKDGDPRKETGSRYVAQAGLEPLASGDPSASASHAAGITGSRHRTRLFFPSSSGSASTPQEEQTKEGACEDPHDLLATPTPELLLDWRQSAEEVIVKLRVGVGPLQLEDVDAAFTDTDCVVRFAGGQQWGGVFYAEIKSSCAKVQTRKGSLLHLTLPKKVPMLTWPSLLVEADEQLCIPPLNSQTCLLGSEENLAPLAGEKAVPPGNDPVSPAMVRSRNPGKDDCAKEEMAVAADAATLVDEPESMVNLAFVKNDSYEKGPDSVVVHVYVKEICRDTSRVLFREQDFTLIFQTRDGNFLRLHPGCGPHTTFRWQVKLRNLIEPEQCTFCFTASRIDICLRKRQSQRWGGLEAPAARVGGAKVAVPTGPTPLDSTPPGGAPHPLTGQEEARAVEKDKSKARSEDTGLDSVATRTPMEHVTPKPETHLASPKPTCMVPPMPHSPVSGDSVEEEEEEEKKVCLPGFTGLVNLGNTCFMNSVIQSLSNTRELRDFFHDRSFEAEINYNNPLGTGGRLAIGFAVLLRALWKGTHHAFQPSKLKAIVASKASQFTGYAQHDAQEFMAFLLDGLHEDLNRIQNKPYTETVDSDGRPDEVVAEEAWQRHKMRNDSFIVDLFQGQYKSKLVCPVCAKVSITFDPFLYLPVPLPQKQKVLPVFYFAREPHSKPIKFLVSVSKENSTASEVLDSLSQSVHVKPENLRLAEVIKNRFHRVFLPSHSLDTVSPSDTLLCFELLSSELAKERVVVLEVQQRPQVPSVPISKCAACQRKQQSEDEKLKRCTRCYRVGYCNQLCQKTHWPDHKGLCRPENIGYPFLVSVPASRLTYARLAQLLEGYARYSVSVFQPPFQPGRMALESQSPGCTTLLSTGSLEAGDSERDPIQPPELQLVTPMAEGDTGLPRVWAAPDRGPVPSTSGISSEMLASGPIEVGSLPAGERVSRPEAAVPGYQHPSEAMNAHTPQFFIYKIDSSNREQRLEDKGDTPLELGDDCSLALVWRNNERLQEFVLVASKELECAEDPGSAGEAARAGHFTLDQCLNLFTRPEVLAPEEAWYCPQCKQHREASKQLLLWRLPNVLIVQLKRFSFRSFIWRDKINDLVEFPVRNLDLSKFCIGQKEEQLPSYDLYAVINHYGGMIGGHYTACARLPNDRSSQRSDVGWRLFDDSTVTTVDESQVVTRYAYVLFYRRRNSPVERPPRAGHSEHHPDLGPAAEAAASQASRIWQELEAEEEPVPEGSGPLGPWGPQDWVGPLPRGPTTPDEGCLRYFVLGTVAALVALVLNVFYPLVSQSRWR
The gist of the method: (§1)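 Average log2 ratios of fragment over vehicle were obtained by unpaired t-test from global-median-normalised Spectronaut label-free quantities. Proteins with ≥2 unique peptides were included. HEK293T lysate (495 µg per sample) was treated in triplicate with fragment at 200 µM or vehicle for 3 h, then with Biotin-Ahx-Ub-VS at 0.5 µM final for 1 h, and labelled DUBs were NeutrAvidin-enriched and run by diaPASEF LC-MS/MS.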

The next assay has as its target T2, USP22 (UniProt Q9UPT9).
T2 sequence (whole entry): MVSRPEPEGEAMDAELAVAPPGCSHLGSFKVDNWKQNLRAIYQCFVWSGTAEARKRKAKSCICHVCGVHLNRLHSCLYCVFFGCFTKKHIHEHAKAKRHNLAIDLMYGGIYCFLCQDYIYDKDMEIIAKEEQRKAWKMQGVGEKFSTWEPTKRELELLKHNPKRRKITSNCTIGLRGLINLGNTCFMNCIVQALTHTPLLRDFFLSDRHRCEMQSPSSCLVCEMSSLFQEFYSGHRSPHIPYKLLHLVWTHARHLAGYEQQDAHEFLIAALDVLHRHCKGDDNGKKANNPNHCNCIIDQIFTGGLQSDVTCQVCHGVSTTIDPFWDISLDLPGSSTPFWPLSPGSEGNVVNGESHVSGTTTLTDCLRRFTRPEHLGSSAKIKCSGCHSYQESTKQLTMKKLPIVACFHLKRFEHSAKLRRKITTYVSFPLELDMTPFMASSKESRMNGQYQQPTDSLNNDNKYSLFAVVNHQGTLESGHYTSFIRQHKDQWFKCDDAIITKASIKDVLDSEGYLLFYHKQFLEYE
The gist of the method:
as §1

The target in the next assay is USP24 (UniProt Q9UPU5). The gist of the method: as §1
Sequence of USP24 (Q9UPU5 whole entry): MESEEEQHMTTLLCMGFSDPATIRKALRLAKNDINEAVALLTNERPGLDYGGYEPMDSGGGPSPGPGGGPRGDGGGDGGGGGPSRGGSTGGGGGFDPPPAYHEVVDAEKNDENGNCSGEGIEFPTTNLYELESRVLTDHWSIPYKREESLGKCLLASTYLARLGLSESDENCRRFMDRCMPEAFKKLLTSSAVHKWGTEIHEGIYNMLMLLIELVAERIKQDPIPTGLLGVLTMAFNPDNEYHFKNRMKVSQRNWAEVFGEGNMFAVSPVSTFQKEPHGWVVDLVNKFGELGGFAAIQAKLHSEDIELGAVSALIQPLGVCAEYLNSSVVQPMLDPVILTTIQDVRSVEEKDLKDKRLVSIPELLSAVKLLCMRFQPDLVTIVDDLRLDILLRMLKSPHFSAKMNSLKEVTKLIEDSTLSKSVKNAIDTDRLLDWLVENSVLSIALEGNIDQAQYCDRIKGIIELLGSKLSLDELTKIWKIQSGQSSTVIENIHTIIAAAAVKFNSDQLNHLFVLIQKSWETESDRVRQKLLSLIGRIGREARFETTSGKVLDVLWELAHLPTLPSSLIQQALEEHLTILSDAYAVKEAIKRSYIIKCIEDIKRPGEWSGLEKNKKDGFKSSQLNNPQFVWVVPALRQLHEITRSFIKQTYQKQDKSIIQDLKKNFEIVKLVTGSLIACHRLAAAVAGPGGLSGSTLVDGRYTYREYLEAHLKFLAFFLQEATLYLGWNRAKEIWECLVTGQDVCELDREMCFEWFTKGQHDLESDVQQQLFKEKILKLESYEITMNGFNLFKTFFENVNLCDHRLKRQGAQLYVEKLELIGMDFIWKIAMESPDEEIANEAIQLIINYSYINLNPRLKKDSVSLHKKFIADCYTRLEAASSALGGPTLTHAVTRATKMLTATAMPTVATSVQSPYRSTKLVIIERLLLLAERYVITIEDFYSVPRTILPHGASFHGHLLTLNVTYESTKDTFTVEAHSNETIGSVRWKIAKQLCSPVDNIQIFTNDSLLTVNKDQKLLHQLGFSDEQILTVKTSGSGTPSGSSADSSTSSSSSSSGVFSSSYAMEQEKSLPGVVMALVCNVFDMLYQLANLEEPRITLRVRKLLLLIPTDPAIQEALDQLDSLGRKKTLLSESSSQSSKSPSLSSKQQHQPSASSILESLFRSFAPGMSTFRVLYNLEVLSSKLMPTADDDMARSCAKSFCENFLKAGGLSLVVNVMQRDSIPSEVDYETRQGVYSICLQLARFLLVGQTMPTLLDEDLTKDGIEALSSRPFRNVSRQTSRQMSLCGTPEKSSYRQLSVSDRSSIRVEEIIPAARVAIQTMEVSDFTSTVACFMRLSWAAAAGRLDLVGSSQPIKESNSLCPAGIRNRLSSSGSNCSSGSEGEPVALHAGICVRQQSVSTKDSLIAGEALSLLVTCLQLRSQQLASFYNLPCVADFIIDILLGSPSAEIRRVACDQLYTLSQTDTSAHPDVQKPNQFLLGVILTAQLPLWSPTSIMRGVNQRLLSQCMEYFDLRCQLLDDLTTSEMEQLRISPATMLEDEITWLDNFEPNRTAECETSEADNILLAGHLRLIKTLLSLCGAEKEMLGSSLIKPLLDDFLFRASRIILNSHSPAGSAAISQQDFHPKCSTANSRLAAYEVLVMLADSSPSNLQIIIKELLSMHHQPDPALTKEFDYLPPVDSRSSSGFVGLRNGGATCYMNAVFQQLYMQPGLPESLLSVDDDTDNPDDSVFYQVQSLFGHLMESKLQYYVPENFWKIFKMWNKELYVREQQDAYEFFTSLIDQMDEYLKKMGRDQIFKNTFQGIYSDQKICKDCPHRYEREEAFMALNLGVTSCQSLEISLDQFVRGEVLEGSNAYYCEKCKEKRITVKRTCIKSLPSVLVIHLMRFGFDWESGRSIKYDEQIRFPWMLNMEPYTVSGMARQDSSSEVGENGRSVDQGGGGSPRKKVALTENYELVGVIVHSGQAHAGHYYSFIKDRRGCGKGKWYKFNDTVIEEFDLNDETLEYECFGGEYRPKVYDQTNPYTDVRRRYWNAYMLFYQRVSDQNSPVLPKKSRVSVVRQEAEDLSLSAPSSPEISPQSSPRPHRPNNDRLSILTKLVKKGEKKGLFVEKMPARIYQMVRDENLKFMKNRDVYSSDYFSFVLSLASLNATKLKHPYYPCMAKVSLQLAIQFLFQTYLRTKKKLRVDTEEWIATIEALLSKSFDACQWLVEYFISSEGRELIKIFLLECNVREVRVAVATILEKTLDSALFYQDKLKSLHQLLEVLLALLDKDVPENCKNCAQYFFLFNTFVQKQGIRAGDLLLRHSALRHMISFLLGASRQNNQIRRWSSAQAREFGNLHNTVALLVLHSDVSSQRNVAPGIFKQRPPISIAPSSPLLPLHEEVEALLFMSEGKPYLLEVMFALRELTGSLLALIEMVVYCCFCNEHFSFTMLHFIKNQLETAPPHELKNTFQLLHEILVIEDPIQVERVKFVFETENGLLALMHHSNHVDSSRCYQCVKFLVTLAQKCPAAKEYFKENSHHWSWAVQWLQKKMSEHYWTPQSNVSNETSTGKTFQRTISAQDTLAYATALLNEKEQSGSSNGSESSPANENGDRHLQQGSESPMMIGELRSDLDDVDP
The target in another assay is T3, USP25 (UniProt Q9UHP3).
T3 sequence (whole entry): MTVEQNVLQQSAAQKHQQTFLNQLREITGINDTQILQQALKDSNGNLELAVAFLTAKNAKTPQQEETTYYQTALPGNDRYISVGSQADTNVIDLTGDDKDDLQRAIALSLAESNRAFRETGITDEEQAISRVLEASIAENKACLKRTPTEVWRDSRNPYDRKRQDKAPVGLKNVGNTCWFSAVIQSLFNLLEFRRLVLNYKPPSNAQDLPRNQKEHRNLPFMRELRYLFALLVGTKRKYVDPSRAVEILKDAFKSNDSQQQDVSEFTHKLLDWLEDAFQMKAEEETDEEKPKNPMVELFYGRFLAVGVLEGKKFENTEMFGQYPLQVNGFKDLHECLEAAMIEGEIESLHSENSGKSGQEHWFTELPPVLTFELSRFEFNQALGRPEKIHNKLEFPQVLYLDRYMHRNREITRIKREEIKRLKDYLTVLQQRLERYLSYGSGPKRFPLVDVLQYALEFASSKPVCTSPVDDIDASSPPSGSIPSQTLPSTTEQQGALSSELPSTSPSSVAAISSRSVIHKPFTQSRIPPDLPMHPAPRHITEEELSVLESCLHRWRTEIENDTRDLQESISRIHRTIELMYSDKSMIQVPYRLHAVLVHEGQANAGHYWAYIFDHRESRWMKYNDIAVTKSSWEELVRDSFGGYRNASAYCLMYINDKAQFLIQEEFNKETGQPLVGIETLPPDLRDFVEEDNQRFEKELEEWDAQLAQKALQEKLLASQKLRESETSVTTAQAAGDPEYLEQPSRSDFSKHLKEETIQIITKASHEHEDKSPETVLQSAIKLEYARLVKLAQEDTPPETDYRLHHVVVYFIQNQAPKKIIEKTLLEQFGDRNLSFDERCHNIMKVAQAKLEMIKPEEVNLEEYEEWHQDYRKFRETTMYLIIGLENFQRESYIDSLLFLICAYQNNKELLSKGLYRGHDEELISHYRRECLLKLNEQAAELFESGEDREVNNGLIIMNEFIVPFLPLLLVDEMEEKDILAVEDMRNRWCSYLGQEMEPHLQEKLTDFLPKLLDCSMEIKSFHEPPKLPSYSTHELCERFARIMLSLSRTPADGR
Put shortly: as §1

A further assay addresses T4, USP28 (UniProt Q96RU2).
T4 sequence (whole entry): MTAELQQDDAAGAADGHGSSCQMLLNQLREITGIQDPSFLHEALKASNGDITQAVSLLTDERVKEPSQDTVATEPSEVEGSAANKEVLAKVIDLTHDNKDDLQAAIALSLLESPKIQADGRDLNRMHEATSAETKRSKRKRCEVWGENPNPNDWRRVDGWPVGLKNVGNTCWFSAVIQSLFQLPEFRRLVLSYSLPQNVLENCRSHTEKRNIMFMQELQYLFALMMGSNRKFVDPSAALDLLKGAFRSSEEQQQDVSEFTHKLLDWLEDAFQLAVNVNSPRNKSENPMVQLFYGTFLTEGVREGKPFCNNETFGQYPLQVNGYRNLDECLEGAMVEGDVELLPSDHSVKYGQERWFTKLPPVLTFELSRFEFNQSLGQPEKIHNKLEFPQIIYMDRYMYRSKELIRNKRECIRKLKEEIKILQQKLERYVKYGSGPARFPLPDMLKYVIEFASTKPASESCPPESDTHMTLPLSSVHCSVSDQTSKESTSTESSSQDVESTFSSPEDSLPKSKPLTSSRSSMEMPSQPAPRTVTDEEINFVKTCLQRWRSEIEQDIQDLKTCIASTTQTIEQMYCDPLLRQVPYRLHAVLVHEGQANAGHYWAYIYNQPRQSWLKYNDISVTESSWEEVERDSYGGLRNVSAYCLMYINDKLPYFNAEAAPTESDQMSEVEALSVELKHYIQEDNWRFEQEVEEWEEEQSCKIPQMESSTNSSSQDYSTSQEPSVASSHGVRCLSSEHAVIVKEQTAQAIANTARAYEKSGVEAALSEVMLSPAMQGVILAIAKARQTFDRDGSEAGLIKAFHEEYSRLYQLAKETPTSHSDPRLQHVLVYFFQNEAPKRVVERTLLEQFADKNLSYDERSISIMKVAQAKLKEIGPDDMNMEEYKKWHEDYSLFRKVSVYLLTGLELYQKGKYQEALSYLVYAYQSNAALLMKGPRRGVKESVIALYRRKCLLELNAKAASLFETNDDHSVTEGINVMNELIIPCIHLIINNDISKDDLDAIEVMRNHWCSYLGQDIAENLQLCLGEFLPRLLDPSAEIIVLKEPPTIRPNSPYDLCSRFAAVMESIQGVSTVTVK
Put shortly: as §1

Turning to `Cc1ccc(N(CCC#N)C(=O)CCl)cc1C`, the “log2 ratio of Biotin-Ahx-Ub-VS probe labelling” value in the assay with USP19 is -0.203; with USP22, 0.0466; with USP24 it was -1.05 (active); with USP25 it was -0.271; with USP28, -0.679.
